The values that follow come from PubChem BioAssay (EPA / NIEHS).

Assay [1] deals with Androgen receptor (Homo sapiens) (UniProt P10275). Put plainly: ATG_AR_TRANS: Attagene TRANS-FACTORIAL HepG2 Assay for human Androgen Receptor (AR) (AID 2282973). To be noted: HepG2 Attagene TRANS-FACTORIAL AR reporter transcription. The method in brief: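 Steps: transfect HepG2 with multiple GAL4-UAS reporter transcription units (TRANS format, exogenous NR-Gal4 protein); dose 24 h; isolate RNA, reverse-transcribe, PCR-amplify, FAM-label, HpaI-digest; resolve by capillary electrophoresis. Positive direction vs DMSO.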

For assay [2], the target named is rat Monoamine Oxidase, MAO-B, Central (MAOBC), Maob (gene 25750) (UniProt P19643). Put plainly: NVS_ENZ_rMAOBC: NovaScreen (NVS) Enzymatic Assay for rat Monoamine Oxidase, MAO-B, Central (MAOBC) (AID 2283238). The method in brief:
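Actives from a duplicate 25 uM screen went on to singleton concentration-response with a 50 uM maximum. Enzyme source was rat brain tissue MAO-B, assayed cell-free. Radiolabelled product was counted by scintillation 1.17 h post-dose, with signal loss relative to DMSO.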

The target in assay [3] is human Protein Tyrosine Phosphatase Receptor Type C (PTPRC), PTPRC (gene 5788) (UniProt P08575). Put plainly: NVS_ENZ_hPTPRC: NovaScreen (NVS) Enzymatic Assay for human Protein Tyrosine Phosphatase Receptor Type C (PTPRC) (AID 2283212). Summed up: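 Absorbance-based phosphatase activity of human PTPRC protein extracted from yeast was measured 1 h post-dosing. Compounds first tested at 25 uM in duplicate, then those passing threshold in singleton concentration series to 50 uM.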

Assay [4] addresses human Phosphatase and Tensin Homolog (PTEN), PTEN (gene 5728) (UniProt P60484). As to the kind of experiment: NVS_ENZ_hPTEN: NovaScreen (NVS) Enzymatic Assay for human Phosphatase and Tensin Homolog (PTEN) (AID 2283203). Summed up: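 Loss of fluorescent product signal after mobility-shift separation reports PTEN activity, recombinant human enzyme, 1 h after compound addition. Single 25 uM duplicate screen, then concentration-response on actives; DMSO baseline.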

In assay [5] the test system is rat Monoamine Oxidase, MAO-A, Peripheral (MAOAP), gene 29253. Put plainly: NVS_ENZ_rMAOAP: NovaScreen (NVS) Enzymatic Assay for rat Monoamine Oxidase, MAO-A, Peripheral (MAOAP) (AID 2283237). Summed up:
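Scintillation counting tracked MAO-A activity in a cell-free rat liver mitochondrial membrane prep, read 1.17 hours after compound addition. Single-point duplicate testing at 25 uM preceded concentration-response follow-up; activity was fitted relative to DMSO.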

The target of assay [6] is rat Oxytocin Receptor (OXT), Oxtr (gene 25342) (UniProt P70536). Put plainly: NVS_GPCR_rOXT: NovaScreen (NVS) G Protein-Coupled Receptor Assay for rat Oxytocin Receptor (OXT) (AID 2283330). Summed up:
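Binding to rat uterine membrane receptor was followed by scintillation counting of filter-trapped radioligand after 1 h. A 25 uM duplicate single-point screen preceded concentration series with a top of 50 uM. Signal loss was analysed relative to DMSO.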

The test system of assay [7] is rat Monoamine Oxidase, MAO-A, Central (MAOAC), gene 29253. Put plainly: NVS_ENZ_rMAOAC: NovaScreen (NVS) Enzymatic Assay for rat Monoamine Oxidase, MAO-A, Central (MAOAC) (AID 2283243).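 Note: potency refers to inhibition seen as signal drop below DMSO baseline.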 Summed up:
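Single-concentration duplicate testing at 25 uM, then concentration-response for actives, in a lysate-based radiodetection MAO-A activity assay from rat brain. Enzyme activity measured 1.5 hours post-dosing; DMSO served as negative control and baseline.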

Assay [8] deals with Norway rat Vesicular Monoamine Transporter (VMAT2), neurotransmitter transporter, Slc18a2 (gene 25549) (UniProt Q01827). Put plainly: NVS_TR_rVMAT2: NovaScreen (NVS) Transporter Assay for Norway rat Vesicular Monoamine Transporter (VMAT2), neurotransmitter transporter (AID 2283376).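 Note: actives lower the bound radioligand signal below the DMSO level.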 The method in brief:
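Using rat forebrain membranes, specific radioligand binding to VMAT2 was measured by filtration and scintillation counting after 1 hour. Chemicals screened at 25 uM in duplicate, actives retested in concentration series, DMSO baseline.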

Assay [9] deals with rat Corticotropin Releasing Factor Receptor (CRF), Crhr1 (gene 58959) (UniProt P35353). As to the kind of experiment: NVS_GPCR_rCRF: NovaScreen (NVS) G Protein-Coupled Receptor Assay for rat Corticotropin Releasing Factor Receptor (CRF) (AID 2283300). The method in brief: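 Single-concentration (25 uM, duplicate) radioligand binding on rat cortical membrane preparations, counted by scintillation after 2 h. Activity scored as signal loss relative to DMSO negative control.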

Assay [10] in a line: Tanguay_ZF_120hpf_MUSC: Oregon State University Tanguay Lab 120 Hour Post-fertilization zebrafish Assay for Muscle Malformation (AID 2284401; active = hit-call score of the fitted dose curve at least 0.9, where 1 is the maximum; inactive = score below 0.9). The method in brief: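 Scored as a binary brightfield endpoint at 120 hpf, fitted versus DMSO. Single dechorionated wild-type (Tropical 5D) zebrafish embryos per well, statically exposed at 28C from 6 hpf onward with final DMSO 0.64%.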

In assay [11] the target is Voltage-dependent N-type calcium channel subunit alpha-1B (Rattus norvegicus) (UniProt Q02294). Put plainly: NVS_IC_rCaChN: NovaScreen (NVS) Ion Channel Assay for rat Calcium Channel, Type N (CaChN) (AID 2283317).
Assay [12] deals with Bile acid receptor (Homo sapiens) (UniProt Q96RI1). Put plainly: NVS_NR_hFXR_Agonist: NovaScreen (NVS) Nuclear Receptor Binding Assay for human Farnesoid X Receptor Agonism (FXR) (AID 2283347). Summed up: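 Agonist-mode FXR assay read by time-resolved FRET 1 h after compound addition, using isolated human receptor protein without cells. Duplicate 25 uM single-point primary screen, concentration series for confirmed actives; DMSO as baseline.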

Assay [13] can be described thus: CCTE_Harrill_HTTr_Apoptosis_PRF_DMEM_12hr: (Pilot) CCTE's 12-hour Apoptosis Assessment for the High-Throughput Transcriptomics (HTTr) Platform, in MCF-7 cells cultured in phenol red-free DMEM + 10% charcoal-stripped fetal bovine serum, Harrill Lab (AID 2283985; active = hit-call score of the fitted dose curve at least 0.9, where 1 is the maximum; inactive = score below 0.9). The method in brief:
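Caspase-3/7 activity by CellEvent Green high content imaging after 12 h compound exposure (eight concentrations) in MCF-7 grown in phenol red-free DMEM plus 10% charcoal-stripped serum; DMSO as baseline.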

Assay [14] is described as follows: ATG_M_32_XSP2: Attagene TRANS-FACTORIAL Multi-Species (XSP2) HepG2 Assay for M19 Transcription Factor (Internal Marker) (AID 2283826). Summed up: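 Transfected HepG2 (multiplexed GAL4-UAS reporters), 24 h chemical exposure, 3 nM 6-alpha-fluorotestosterone + 1.5 nM norgestrel added. RNA → oligo(dT) RT → PCR → 6-FAM primer extension → HpaI cut → CE. Fitted upward vs DMSO.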

Results filed as inconclusive are left out. Active and inactive are the calls of the source. Rule for the calls, unless noted: active = hit-call score of the fitted dose curve at least 0.9, where 1 is the maximum; inconclusive = response in the unintended direction; inactive = score below 0.9.

Androgen receptor (Homo sapiens), sequence (P10275 whole entry, looked up, the tested form may be a part): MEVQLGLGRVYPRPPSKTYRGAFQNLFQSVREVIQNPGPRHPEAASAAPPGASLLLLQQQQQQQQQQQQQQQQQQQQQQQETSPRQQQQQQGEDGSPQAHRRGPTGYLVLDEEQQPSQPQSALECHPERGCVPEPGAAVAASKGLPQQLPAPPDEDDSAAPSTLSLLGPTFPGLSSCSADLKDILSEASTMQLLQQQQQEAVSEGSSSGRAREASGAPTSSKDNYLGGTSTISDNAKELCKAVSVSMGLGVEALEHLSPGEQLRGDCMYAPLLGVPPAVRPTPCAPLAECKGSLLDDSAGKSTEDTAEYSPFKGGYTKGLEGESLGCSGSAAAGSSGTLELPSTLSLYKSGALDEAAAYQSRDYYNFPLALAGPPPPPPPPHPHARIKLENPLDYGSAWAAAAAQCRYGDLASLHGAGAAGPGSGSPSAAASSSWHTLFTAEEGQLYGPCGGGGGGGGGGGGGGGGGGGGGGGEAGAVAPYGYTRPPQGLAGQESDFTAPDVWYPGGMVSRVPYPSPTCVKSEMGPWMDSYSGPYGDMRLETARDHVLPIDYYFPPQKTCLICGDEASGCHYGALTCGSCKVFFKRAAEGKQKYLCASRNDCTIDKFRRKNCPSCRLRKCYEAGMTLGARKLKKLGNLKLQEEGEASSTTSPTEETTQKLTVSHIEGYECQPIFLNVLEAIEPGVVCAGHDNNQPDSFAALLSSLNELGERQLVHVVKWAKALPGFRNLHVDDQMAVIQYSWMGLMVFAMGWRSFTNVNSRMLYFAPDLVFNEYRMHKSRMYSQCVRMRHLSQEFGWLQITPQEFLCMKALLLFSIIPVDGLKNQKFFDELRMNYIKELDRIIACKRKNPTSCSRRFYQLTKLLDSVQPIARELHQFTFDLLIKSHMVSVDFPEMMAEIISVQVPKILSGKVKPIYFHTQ
Norway rat Vesicular Monoamine Transporter (VMAT2), neurotransmitter transporter, Slc18a2 (gene 25549), sequence (Q01827 whole entry, looked up): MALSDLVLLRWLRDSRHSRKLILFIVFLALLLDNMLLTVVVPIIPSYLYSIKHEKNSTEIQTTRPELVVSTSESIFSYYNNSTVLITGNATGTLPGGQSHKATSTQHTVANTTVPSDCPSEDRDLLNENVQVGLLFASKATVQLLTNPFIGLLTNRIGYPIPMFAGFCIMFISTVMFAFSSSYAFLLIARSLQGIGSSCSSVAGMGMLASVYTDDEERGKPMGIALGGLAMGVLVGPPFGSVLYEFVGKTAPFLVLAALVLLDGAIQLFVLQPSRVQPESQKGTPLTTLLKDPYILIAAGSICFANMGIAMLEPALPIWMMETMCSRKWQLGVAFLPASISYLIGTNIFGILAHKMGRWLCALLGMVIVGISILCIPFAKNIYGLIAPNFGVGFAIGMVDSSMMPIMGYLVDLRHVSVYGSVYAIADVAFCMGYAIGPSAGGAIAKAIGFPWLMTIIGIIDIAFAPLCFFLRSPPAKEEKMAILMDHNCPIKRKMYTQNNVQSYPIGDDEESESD
rat Monoamine Oxidase, MAO-B, Central (MAOBC), Maob (gene 25750), sequence (P19643 whole entry, looked up): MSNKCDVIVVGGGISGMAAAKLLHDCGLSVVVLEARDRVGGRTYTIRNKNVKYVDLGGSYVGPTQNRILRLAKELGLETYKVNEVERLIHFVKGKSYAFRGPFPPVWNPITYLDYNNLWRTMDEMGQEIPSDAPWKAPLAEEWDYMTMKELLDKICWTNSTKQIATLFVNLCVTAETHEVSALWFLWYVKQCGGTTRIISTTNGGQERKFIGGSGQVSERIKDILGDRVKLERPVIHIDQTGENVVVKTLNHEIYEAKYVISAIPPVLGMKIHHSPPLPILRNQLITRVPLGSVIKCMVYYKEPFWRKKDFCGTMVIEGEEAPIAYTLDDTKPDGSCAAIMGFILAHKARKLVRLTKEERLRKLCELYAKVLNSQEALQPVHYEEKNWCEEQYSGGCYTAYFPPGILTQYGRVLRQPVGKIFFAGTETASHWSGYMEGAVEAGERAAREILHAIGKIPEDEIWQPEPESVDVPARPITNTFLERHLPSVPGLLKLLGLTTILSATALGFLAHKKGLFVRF
human Phosphatase and Tensin Homolog (PTEN), PTEN (gene 5728), sequence (P60484 whole entry, looked up): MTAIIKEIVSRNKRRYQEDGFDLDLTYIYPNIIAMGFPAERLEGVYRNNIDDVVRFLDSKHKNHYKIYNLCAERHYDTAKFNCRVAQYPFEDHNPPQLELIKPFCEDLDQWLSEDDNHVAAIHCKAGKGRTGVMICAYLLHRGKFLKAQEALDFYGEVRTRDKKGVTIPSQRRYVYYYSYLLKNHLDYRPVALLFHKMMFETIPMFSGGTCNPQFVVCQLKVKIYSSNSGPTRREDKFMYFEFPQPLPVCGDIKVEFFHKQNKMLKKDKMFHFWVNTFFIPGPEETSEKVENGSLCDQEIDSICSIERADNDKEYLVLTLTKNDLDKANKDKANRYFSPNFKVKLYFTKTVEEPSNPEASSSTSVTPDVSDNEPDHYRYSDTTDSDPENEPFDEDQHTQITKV
human Protein Tyrosine Phosphatase Receptor Type C (PTPRC), PTPRC (gene 5788), sequence (P08575 whole entry, looked up): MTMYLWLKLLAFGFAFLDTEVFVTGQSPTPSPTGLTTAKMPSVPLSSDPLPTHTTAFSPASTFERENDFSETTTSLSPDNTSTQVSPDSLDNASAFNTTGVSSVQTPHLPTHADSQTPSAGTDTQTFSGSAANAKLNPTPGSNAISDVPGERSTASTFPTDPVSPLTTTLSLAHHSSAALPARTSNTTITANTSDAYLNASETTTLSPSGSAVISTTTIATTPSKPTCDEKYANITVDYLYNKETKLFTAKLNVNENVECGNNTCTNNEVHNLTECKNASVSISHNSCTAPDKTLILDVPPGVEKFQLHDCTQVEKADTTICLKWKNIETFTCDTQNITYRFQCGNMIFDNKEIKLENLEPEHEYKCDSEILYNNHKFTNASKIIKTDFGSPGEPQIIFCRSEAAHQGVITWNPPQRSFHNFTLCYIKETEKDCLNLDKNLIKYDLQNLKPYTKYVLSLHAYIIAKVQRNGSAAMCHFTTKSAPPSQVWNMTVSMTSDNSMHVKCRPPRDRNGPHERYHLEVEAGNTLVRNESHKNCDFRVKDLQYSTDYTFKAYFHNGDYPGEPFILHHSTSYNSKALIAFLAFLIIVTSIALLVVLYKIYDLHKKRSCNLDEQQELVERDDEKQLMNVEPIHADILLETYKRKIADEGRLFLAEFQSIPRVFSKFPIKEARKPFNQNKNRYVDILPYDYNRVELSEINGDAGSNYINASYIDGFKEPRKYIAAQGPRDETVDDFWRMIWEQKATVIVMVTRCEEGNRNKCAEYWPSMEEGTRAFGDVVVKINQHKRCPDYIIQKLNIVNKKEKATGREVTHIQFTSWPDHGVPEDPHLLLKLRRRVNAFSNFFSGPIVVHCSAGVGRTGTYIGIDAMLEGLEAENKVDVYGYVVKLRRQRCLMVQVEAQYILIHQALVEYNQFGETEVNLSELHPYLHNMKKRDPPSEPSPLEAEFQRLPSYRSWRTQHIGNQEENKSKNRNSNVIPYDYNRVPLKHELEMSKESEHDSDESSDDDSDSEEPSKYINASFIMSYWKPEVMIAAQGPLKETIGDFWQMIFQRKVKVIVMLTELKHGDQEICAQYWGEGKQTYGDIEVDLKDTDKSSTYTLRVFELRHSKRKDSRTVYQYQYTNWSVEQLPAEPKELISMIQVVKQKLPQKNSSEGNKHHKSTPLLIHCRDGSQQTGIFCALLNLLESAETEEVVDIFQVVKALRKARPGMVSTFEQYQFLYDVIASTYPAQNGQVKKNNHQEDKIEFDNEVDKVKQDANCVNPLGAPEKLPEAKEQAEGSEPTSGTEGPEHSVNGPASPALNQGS
rat Oxytocin Receptor (OXT), Oxtr (gene 25342), sequence (P70536 whole entry, looked up): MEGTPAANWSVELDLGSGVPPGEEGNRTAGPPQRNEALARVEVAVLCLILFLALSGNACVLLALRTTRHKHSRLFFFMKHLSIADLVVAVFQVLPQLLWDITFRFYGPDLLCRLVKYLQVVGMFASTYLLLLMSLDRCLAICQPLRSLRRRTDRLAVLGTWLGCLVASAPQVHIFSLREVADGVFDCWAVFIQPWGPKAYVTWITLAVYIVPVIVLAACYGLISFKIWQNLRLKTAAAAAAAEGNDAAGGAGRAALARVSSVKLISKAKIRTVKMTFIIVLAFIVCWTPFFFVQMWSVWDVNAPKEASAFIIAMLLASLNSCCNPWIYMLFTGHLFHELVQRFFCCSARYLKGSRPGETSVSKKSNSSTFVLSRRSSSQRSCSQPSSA
Bile acid receptor (Homo sapiens), sequence (Q96RI1 whole entry, looked up): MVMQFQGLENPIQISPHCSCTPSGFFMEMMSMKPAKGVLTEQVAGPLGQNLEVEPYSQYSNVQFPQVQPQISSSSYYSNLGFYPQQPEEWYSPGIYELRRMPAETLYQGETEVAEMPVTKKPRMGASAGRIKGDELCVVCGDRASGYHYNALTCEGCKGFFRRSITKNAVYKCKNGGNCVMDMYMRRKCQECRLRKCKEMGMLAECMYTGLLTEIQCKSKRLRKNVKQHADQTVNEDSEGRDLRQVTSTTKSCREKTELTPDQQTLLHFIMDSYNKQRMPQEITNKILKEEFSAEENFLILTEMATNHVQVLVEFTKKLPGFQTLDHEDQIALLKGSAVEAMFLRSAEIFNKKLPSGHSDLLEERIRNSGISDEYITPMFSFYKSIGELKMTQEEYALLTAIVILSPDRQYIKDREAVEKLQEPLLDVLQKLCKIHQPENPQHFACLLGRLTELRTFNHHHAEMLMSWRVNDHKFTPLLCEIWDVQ
rat Corticotropin Releasing Factor Receptor (CRF), Crhr1 (gene 58959), sequence (P35353 whole entry, looked up): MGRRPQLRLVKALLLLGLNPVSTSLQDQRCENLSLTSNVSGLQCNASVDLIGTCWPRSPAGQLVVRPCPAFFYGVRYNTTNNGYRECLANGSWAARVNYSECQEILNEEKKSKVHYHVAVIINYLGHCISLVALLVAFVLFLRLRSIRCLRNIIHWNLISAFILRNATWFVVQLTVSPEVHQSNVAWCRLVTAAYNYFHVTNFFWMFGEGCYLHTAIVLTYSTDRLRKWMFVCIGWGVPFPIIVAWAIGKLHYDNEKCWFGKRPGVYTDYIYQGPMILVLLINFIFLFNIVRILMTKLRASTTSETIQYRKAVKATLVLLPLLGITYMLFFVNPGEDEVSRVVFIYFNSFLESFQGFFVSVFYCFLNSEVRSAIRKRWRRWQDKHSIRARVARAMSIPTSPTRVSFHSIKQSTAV

On to `CN(Cc1cnc2nc(N)nc(N)c2n1)c1ccc(C(=O)N[C@@H](CCC(=O)O)C(=O)O)cc1`, for which the call in assay [1] and in assay [2] was inactive.

For `O=C(c1ccccc1)C1CCCCC1`, the compound was classed as inactive in [1] and in [3].

In the case of `O=C(O)C[C@H](O)C[C@H](O)/C=C/c1c(C2CC2)nc2ccccc2c1-c1ccc(F)cc1`, in assay [1], the result was inactive. Besides, the AC50 in [4] is 0.161 µM (active).

For `CC1(C)[C@H](C(=O)OCc2cccc(Oc3ccccc3)c2)[C@@H]1C=C(Cl)Cl`, in assay [1], the compound was called inactive. Moreover, in assay [4], the AC50 is 15.7 µM (active).

For the compound `CN(C[C@@H](CC[N+]12CCC(C3CCCCC3)(CC1)CC2)c1ccc(Cl)c(Cl)c1)C(=O)c1cc(C(F)(F)F)cc(C(F)(F)F)c1`, the outcome in [1] and in assay [3] was inactive. Further, the AC50 was 16.2 µM (active) in assay [4], 36.8 µM (active) in [5] and 16.5 µM (active) in assay [6].

Take `Clc1cccc(Cl)n1`: the compound was called inactive in [1] and in assay [7].

Turning to `CCOC(=O)COc1cc(-n2ncc(C(F)(F)F)c(C)c2=O)c(F)cc1Cl`, the compound was called inactive in assay [1] and in assay [5].

On to `CCCCC(CC)C(=O)OCCOCCOCCOC(=O)C(CC)CCCC` (stereo not given), for which the compound was classed as inactive in [1], in assay [5] and in assay [7].

Turning to `Oc1ccc(/C=C/c2cc(O)cc(O)c2)cc1`, the compound was called inactive in assay [1]. The concentration at half-maximal activity (AC50) is 1.58 µM (active) in assay [7] and 21 µM (active) in [8].

As to `NCCOCCOCCN`, the compound was called inactive in [1] and in assay [6].

With `CC(=O)S[C@@H]1CC2=CC(=O)CC[C@]2(C)[C@H]2CC[C@@]3(C)[C@@H](CC[C@@]34CCC(=O)O4)[C@H]12`, the compound was classed as inactive in assay [1] and in assay [8].

Consider `OCCC(F)(F)C(F)(F)C(F)(F)C(F)(F)C(F)(F)C(F)(F)C(F)(F)C(F)(F)F`, for which the result in [1], in assay [9] and in assay [10] was inactive.

As for `O=C=Nc1cccc2c(N=C=O)cccc12`, the outcome in [1] and in assay [4] was inactive.

Turning to `CC(C)CCOCCC(C)C`, the compound was classed as inactive in assay [1] and in assay [4].

As for `O=C(O)Cc1ccccc1Nc1c(Cl)cccc1Cl`, the result in assay [1] and in [3] was inactive.

For the compound `CCCCCCc1ccc(O)cc1O`, the compound was classed as inactive in assay [1]. Also, the concentration at half-maximal activity (AC50) in assay [5] was 25 µM (active); in [7] it was 16.5 µM (active).

As for `CC(=N[Si](C)(C)C)O[Si](C)(C)C`, the compound was called inactive in [1] and in assay [8].

In the case of `O[Si](c1ccccc1)(c1ccccc1)c1ccccc1`, in assay [1], the result was inactive. Besides, in assay [4], the AC50 was 10.6 µM (active).

With `CCCCCCCC(=O)OCC`, the call in assay [1] was inactive. In [7], the AC50 was 37.3 µM (active).

`O=C1c2ccc(O)c(O)c2C(=O)c2c(O)ccc(O)c21`: the compound was classed as inactive in [1] and in assay [7].

As for `C=C(C)CCO`, the outcome in assay [1] and in assay [4] was inactive.

Regarding `CCC(=O)OC/C=C(\C)CCC=C(C)C`, the compound was classed as inactive in assay [1] and in assay [7].

Take `O=[N+]([O-])c1ccc(CO)cc1`: the result in assay [1] and in assay [4] was inactive.

Regarding `CCOC(=O)CC(C)O` (stereo not given), the call in assay [1] and in assay [7] was inactive.

In the case of `O=C(CCCCCCCCc1cccnc1)N1CCC(C=C(c2ccccc2)c2ccccc2)CC1`, the compound was classed as inactive in [1], in assay [2] and in [11].

Consider `O=C(NS(=O)(=O)/C=C/c1cccs1)c1ccc(F)cc1Br`, for which the compound was called inactive in assay [1] and in assay [2].

With `CCN(CC)c1ccc(C=O)c(O)c1`, the call in assay [1] and in [8] was inactive. Further, the AC50 in assay [7] was 17.5 µM (active).

With `COCCC(=O)OC`, the outcome in assay [1] and in assay [7] was inactive.

As to `CCc1cccc(CC)c1`, the compound was classed as inactive in assay [1] and in assay [4].

`CCN(CCC#N)c1ccc(N=Nc2ccc([N+](=O)[O-])cc2)cc1`: the outcome in [1], in assay [4] and in [8] was inactive.

`CCN(CC)c1ccc(N=Nc2ccccc2)cc1`: the call in [1] and in [8] was inactive.

On to `CC(C)OC(=O)C(C)(C)Oc1ccc(C(=O)c2ccc(Cl)cc2)cc1`, for which the compound was called inactive in assay [1] and in assay [13]. Besides, the AC50 in assay [12] was 25 µM (active).

`CCOC(=O)C1=NN(c2ccc(Cl)cc2Cl)C(C)(C(=O)OCC)C1` (stereo not given): the compound was called inactive in [1] and in assay [4]. Further, the AC50 in [8] was 15.5 µM (active).

`CN[C@H]1CC[C@@H](c2ccc(Cl)c(Cl)c2)c2ccc(S(N)(=O)=O)cc21`: the result in [1] and in assay [11] was inactive.

For the compound `COc1ccccc1C=O`, the compound was called inactive in assay [1] and in [4].

Turning to `OCCCc1cccnc1`, the compound was called inactive in [1] and in [4].

For `CC=CC(=O)C1=C(C)C=CCC1(C)C`, the call in [1] and in assay [4] was inactive.

As for `CCCCCCCCC(C)=O`, the result in [1], in assay [4] and in [8] was inactive.

With `Cn1c(=O)[nH]c2ncn(C)c2c1=O`, the outcome in assay [1] was inactive. Also, the concentration at half-maximal activity (AC50) in [7] is 34.9 µM (active).

With `CCC(=C(c1ccc(O)cc1)c1ccc(OCCN(C)C)cc1)c1ccccc1`, the compound was called inactive in assay [1] and in [11]. Besides, the results for the AC50 in assay [8] and in assay [13] were 0.626 µM (active) and 80.6 µM (active), respectively.

Take `FC1CC(F)(F)C(F)(F)C1(F)F` (stereo not given): the call in assay [1] and in [10] was inactive.

For `c1ccc2c(c1)ccc1ccccc12`, the result in [1], in [8] and in assay [14] was inactive.

By AC50 is commonly meant the concentration giving half of the maximal activity seen.
